This is a sample that favours compounds with a hit; in the whole collection about 5.7% have one here.
IL1B secr inh: qHTS for Inhibitors of Inflammasome Signaling: IL-1-beta AlphaLISA Primary Screen; THP-1 LPS/ATP IL-1B secretion, AlphaLISA, 16 h; hits give low values; activity change, % at 57.5 µM; 4.7% of 360,000 active; in the data active = activity change below about -50%; inconclusive = mostly about -30% to -49%
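THP-1 cells pretreated 1 hr with compounds (up to 57.5 uM final), then stimulated with LPS (250 ng/mL final) plus ATP (1.25 mM final); secreted IL-1B measured by AlphaLISA after 16 hr, decreased signal indicating inhibition.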
HepG2 tox: qHTS for Inhibitors of TGF-b: Cytotox Counterscreen. HepG2 CAGA-GFP viability, ATP luminescence, 18 h. Potency, µM (top dose mostly 46.1 µM), usual class: cytotoxic. 0.76% of 410,000 active
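CellTiter-Glo luminescence gave cytotoxicity after 18 hours at 37 degrees C. The cells were HepG2 CAGA-GFP in 1% FBS DMEM, stimulated with 500 pg/mL TGF-beta after compound addition. %Activity was normalised to no-cell wells (complete cell-killing) and DMSO (no toxicity), and curves were fitted and classified.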
S2 tox: Viability Counterscreen for Primary qHTS for Inhibitors of ATXN expression | S2 cells (HEK-293 line with an ATXN2-luciferase reporter) viability, CellTiter-Fluor protease fluorescence, 24 h | Potency, µM (series often up to 56.7 µM), actives largely listed as cytotoxic | 0.49% of 400,000 active; also: nearly all actives have a fitted effect of over 40% in size
ATXN2 expr inh: Primary qHTS for Inhibitors of ATXN expression; 0.72% of 360,000 active; AID 1745845, 2022; Potency, µM (titrated, usually from 57 µM), actives largely listed as inhibitors; HEK-293 ATXN2-luciferase reporter, luminescence, 24 h; also: nearly all actives have a fitted effect of over 55% in size
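qHTS (up to 57 uM final) was run with 24 h compound exposure of reporter cells at 37 °C. Each well was multiplexed: SteadyGlo luminescence measured ATXN2-luciferase expression after a fluorogenic Gly-Phe-AFC viability readout (25 uM final).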
TGFb inhibitor: qHTS for Inhibitors of TGF-b. 1.2% of 410,000 active. HepG2 CAGA-GFP TGF-b/SMAD3 reporter, GFP fluorescence, 18 h; TGF-beta stimulated, 500 pg/mL final. Potency, µM (doses to about 46.1 µM), actives largely listed as inhibitors. AID 588855, 2011; also: nearly all actives have a fitted effect of over 65% in size
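HEPG2 CAGA-GFP reporter cells (1000/well, DMEM with 1% FBS) received compounds, then recombinant TGF-beta at 500 pg/mL final for 18 hours at 37 degrees C. Per-cell GFP summed per well was normalised to unstimulated and stimulated DMSO controls before curve fitting.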
A number is an active result; 0 = inactive; ? = inconclusive; - = no result given; ! = not active in a repeat; [ ] = remark or other dose. Unless noted, calls follow the shape of the dose curve; as a rule, active = well fitted curve in the direction sought with a large enough effect; inconclusive = small, poorly fitted or top-dose-only effect, or another doubt; inactive = no such curve, though single readings can be large; an effect the other way counts as inactive or inconclusive.

SMILES	IL1B secr inh	HepG2 tox	S2 tox	ATXN2 expr inh	TGFb inhibitor
Clc1ccc(-c2nn3c(-c4cc(-c5ccccc5)n[nH]4)nnc3s2)cc1	-	0	-	-	0
Cc1c(C(=O)O)c(O)cc2c1C(=O)c1c(O)c([C@@H]3O[C@H](CO)[C@@H](O)[C@H](O)[C@H]3O)c(O)c(O)c1C2=O	0	0	17.8µM	0	0
CCN(CC)CCCn1c2c(c(SCC(=O)Nc3cc(C)cc(C)c3)nc1=O)CCC2	-57	0	0	-	0
O=[N+]([O-])c1cc(-c2nc(-c3ccncc3)no2)ccc1Cl	-118	0	0	0	0
CO[C@H]1[C@H](NC(=O)c2ccsc2)c2ccccc2C12CCN(Cc1c(O)ccc3ccccc13)CC2	-	-	0	-	-
COCc1c(C(=O)NC2CCCC2)cnn1-c1nccc(-c2ccco2)n1	-	-	0	-	-
CC1(C)N=C(SCC(=O)Nc2ccc(Cl)cc2)C(c2ccccc2)=N1	-87	0	0	0	?
Cc1oc2c(c1C(=O)c1ccccc1)C(=O)C(=O)c1ccccc1-2	-88	4.5µM	-	3.5µM	?
Cc1cccc(N2CCN(C(=O)c3ccccn3)CC2C)c1 (stereo unspecified)	0	0	?	0	0
COc1ccc(C(=O)NCCc2nnc3n2CCN(CC2CC=CCC2)CC3)cc1 (stereo unspecified)	-	-	0	-	-
Cc1ccccc1NC(=O)N1CCC(CN2CCCC2)CC1	-	0	-	-	0
Cc1ccc(SCCNC(=S)Nc2cc(C)cc(C)c2)cc1	0	0	0	0	?
COc1cc(OC)c(NC(=S)Nc2cccc(C(C)=O)c2)cc1Cl	0	0	0	0	0
CC(C)(C)c1ccc(C(=O)N/C(=C/c2cccs2)C(=O)NCc2ccco2)cc1	-68	0	0	0	0
O=C(COC(=O)c1cc(S(=O)(=O)N2CCOCC2)ccc1Cl)c1ccc[nH]1	0	0	0	-	0
CCOC(=O)c1cnc2ccc(C)cc2c1N(C)Cc1ccccc1	-68	0	-	0	0
C[C@]1(CO)CN(c2cc(C(=O)Nc3ccc4c(c3)-c3c(c(C(N)=O)nn3-c3ccc(F)cc3)CC4)c(Cl)cn2)C[C@@]1(C)CO	-	-	-	8.6µM	-
CC(CCc1ccc(O)cc1)NC(c1ccccc1)c1ccc(Cl)cc1 (stereo unspecified)	-100.3	11.2µM	?	?	?
CCC(=O)O[C@@H]1CC(=O)O[C@H](C)C/C=C/C=C/[C@H](O)[C@H](C)C[C@H](CC=O)[C@H](O[C@@H]2O[C@H](C)[C@@H](O[C@H]3C[C@@](C)(O)[C@@H](OC(=O)CC)[C@H](C)O3)[C@H](N(C)C)[C@H]2O)[C@H]1OC	-	-	0	-	-
OCC1OC(n2cnc3c(=S)nc[nH]c32)C(O)C1O (stereo unspecified)	-	0	-	-	10µM!
CCn1c(NCCCO)nc2c(c1=O)C(C)(CC)Cc1ccccc1-2 (stereo unspecified)	-57.5	0	0	0	0
O=S(=O)(NCCNc1ncc(C(F)(F)F)cc1Cl)C(F)(F)F	-55	0	0	0[11.3 µM]	?
Cc1nc(SCC(=O)NCC2CCCO2)c2c3c(sc2n1)CCC3 (stereo unspecified)	0	0	0	0	0
Cc1ccc(S(=O)(=O)n2c(C)nc3ccccc32)cc1	0	0	0	0	0
CCOC(=O)c1ccc(NC(=O)CC2C(=O)N(c3cccc(OC)c3)C(=O)N2Cc2cccnc2)cc1 (stereo unspecified)	-	0	-	-	0
SMILES	IL1B secr inh	HepG2 tox	S2 tox	ATXN2 expr inh	TGFb inhibitor
O=C(C[N+]12CN3CN(CN(C3)C1)C2)c1ccc(Cl)cc1	-	0	-	-	0
COc1ccc(CC2(CO)CCN(Cc3cnn(-c4ccccc4OC)c3)CC2)cc1	0	0	0	-	0
CNC(=S)NN=C(C)c1ccc(OC)cc1O	-75.8	0	?	0	?
CCOc1ccc(S(N)(=O)=O)cc1-c1nc2c(C(C)(C)C)nn(C)c2c(=O)[nH]1	?	0	0	0	0
CCCC[C@@H]1CCCO[C@@](C(=O)NCc2ccc(S(C)(=O)=O)cc2)(C(F)(F)F)C1	-	0	-	-	?
Cc1ccc2oc(C(=O)Nc3nc(-c4ccc(F)cc4)ns3)c(C)c2c1	-	0	-	-	?
COc1ccc(/C=C2/C(=O)ON=C2c2ccccc2)cc1OC	-102	0	?	0	?

High-throughput results deposited in PubChem by National Center for Advancing Translational Sciences (NCATS).
